Experimental data as given in publication PMC7819943, “Rice protein-binding microarrays: a tool to detect cis-acting elements near promoter regions in rice”.
Over roughly 39,000 sequences, “fluorescence intensity (a.u.)” has its median near 4,300; the highest 2% begin near 39,000. This is one part of a sample in which the highest values are shown more often than they occur.

Target: T1, OsSMF1 (Oryza sativa, UniProt Q6ZLB0 1-436)
T1 sequence: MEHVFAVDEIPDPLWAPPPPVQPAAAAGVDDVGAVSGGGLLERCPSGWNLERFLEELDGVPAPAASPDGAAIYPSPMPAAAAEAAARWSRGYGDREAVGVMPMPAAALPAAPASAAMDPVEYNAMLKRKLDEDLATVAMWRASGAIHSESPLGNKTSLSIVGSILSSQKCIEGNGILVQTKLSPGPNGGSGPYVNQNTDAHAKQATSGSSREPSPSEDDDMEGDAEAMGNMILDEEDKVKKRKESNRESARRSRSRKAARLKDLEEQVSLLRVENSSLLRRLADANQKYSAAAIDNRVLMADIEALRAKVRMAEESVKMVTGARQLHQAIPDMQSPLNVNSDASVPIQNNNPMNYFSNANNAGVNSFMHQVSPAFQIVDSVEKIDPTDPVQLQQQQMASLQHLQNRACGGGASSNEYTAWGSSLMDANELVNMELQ
Assay: protein-binding microarray (RPBM); PBS, 2% BSA, 51.3 ng/ul salmon testes DNA, 50 uM zinc acetate, 200 nM TF, 25 C, 1 h; high values mean tight binding
Details: protein: recombinant; tags: N-terminal polyhistidine and DsRed monomer fusion (pET32a); chain copies: 2; label: CyDye5-dUTP incorporated in the synthesized complementary strand; 3' TTTTT single-stranded linker to array surface; dsDNA, one strand shown
How it was run: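 Binding signal here means per-feature fluorescence intensity in arbitrary units. The values were read on an Axon 4000B scanner after a custom Agilent array, double-stranded by primer extension with Cy5-dUTP, was incubated with 200 nM protein at 25 °C for 1 h in PBS with 2% BSA, salmon testes DNA and 50 µM zinc acetate, then washed. The proteins were transcription factors with an N-terminal polyhistidine tag and DsRed, expressed in E. coli BL21-CodonPlus and purified on Ni–NTA.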

Sequence | binding signal
TTTCGGGATCCGACACGGGCTGAATCCGGCCCATCCAAACCGGAGTCACCTAGTGCAG | 37800 fluorescence intensity (a.u.)
ACATCTAAAAGTAACTTGAGTTTTCTAAGCAACACATAAGCGGAGTCACCTAGTGCAG | 24700 fluorescence intensity (a.u.)
CCCCAGAAAGTCCCCATATTTCTAGGAACTTCCGTTCTAGCGGAGTCACCTAGTGCAG | 13900 fluorescence intensity (a.u.)
GAAACGATGGTTTGAGTACTGACTTGGCAATGCTGGTCATCGGAGTCACCTAGTGCAG | 6280 fluorescence intensity (a.u.)
TTACATACTGTATCATACTGACGTCAACGTATAATATTCCCGGAGTCACCTAGTGCAG | 8340 fluorescence intensity (a.u.)
TATCCAGGCGCACGACACTTGACAACTCTGTACTACGTAGCGGAGTCACCTAGTGCAG | 38900 fluorescence intensity (a.u.)
TTCACATCGTTGCAATAAATAATTATACCACTACTTCATACGGAGTCACCTAGTGCAG | 24800 fluorescence intensity (a.u.)
TGTGGACAATGCTAGAAAGTCTTACATTGTCAAACGGATGCGGAGTCACCTAGTGCAG | 39500 fluorescence intensity (a.u.)
TCAGCTGCGTCACCCGAGTCCTCCACTCGTCTCCGCTATTCGGAGTCACCTAGTGCAG | 5650 fluorescence intensity (a.u.)
ATGGTGGAGAAGGTGACGATGACACGAGGTGATCTGGATCCGGAGTCACCTAGTGCAG | 3680 fluorescence intensity (a.u.)
AATTATGTTTTATAAGACGTTAGCATTTAAACTACAATCCCGGAGTCACCTAGTGCAG | 55600 fluorescence intensity (a.u.)
GAACGACCCGAACTTATGACTCATTTATGGTTTGTTTCTCCGGAGTCACCTAGTGCAG | 8680 fluorescence intensity (a.u.)
GAGAGAAGATAGTAGTGGTAGTAGTAGCTGAGCTGTGTCACGGAGTCACCTAGTGCAG | 3360 fluorescence intensity (a.u.)
GGTCCACCCGAATCGGAGTCAGCCAGCCAAGCCACCTAATCGGAGTCACCTAGTGCAG | 4780 fluorescence intensity (a.u.)
ATCTCCATCTGGCGAGCAGAGGCCGGGGAGGGAGGGGCGCCGGAGTCACCTAGTGCAG | 3870 fluorescence intensity (a.u.)
GTGCAGATCCACTGTCTGCTCATTGGGCTTATTCATGGCTCGGAGTCACCTAGTGCAG | 40700 fluorescence intensity (a.u.)
TGCTTCCCCTGTTCTGATCACCTGCGCACACGGGTGCTCACGGAGTCACCTAGTGCAG | 49200 fluorescence intensity (a.u.)
ATCACTCTACTTTGTCTGTGTCATATTATAAGCTGCTTGACGGAGTCACCTAGTGCAG | 5640 fluorescence intensity (a.u.)
TCATCATCATCATCATTATTAAAGTAAATTTCAGAAAACTCGGAGTCACCTAGTGCAG | 21600 fluorescence intensity (a.u.)
AATCTACTTCCTCCGTTTTATGTTATAAGACTTTCTAGCACGGAGTCACCTAGTGCAG | 3140 fluorescence intensity (a.u.)
TGTGTACGTCACATCCTAATTAACATCAACTTGATAAAATCGGAGTCACCTAGTGCAG | 7900 fluorescence intensity (a.u.)
TAATAAGAGGCTGTAAGTCGGCTAAATGCTGAGGTGGAGGCGGAGTCACCTAGTGCAG | 8660 fluorescence intensity (a.u.)

Sequence | binding signal
AAAATTGTTCAAAGGATGGCGTAACTTTGGCGTGGAATTACGGAGTCACCTAGTGCAG | 3180 fluorescence intensity (a.u.)
GAGTTGTCAAGGGATGTCATCCCGACGTCAACACGATGGCCGGAGTCACCTAGTGCAG | 4620 fluorescence intensity (a.u.)
CTACTATACCTCCGTGCGTACCACATACTGTATGTAGACTCGGAGTCACCTAGTGCAG | 4130 fluorescence intensity (a.u.)
GCGAGCTCCTGGAGGCGGCGAGGGCGCCGGAGTTCGCGGGCGGAGTCACCTAGTGCAG | 37200 fluorescence intensity (a.u.)
AAAATATATTACTACCTCCGTTTCATATTATAAGACTTTCCGGAGTCACCTAGTGCAG | 65400 fluorescence intensity (a.u.)
AAATCCGCCCTCGCCTCGCCCCGATCGATCCCCTCGATTCCGGAGTCACCTAGTGCAG | 3810 fluorescence intensity (a.u.)
CACTTGATGAGCTCCTCTCCATGTCCTCAAACGTACTGAACGGAGTCACCTAGTGCAG | 25100 fluorescence intensity (a.u.)
TACGCCGTTACGTGGTATGGTGTTGTGCCATTTCAGTCGGCGGAGTCACCTAGTGCAG | 3500 fluorescence intensity (a.u.)
TCCTCCATCGCCGCCTTCACCGAGTCACCGCCCGTCATCCCGGAGTCACCTAGTGCAG | 3380 fluorescence intensity (a.u.)
CTTGTTTGATCAAACCGATGCGACGCAGAGAGAGAGAGGTCGGAGTCACCTAGTGCAG | 39400 fluorescence intensity (a.u.)
GGGTCATATAGAGACGACGATCAAATTTACCTTATTTTAACGGAGTCACCTAGTGCAG | 3240 fluorescence intensity (a.u.)
TGAACATGCCCATTGTTACTCATTCCTAATACTATAGGAACGGAGTCACCTAGTGCAG | 42200 fluorescence intensity (a.u.)
ACACCCGTCCGTCCCGTCTCGTTCTGCGCCGTCTCGCCGGCGGAGTCACCTAGTGCAG | 18700 fluorescence intensity (a.u.)
GTTCCACATGTCATCCTCTCCCTTTCTTCTTCCTCCCCTCCGGAGTCACCTAGTGCAG | 3930 fluorescence intensity (a.u.)
CGTGTGTAACTTTGGAACCTGCCACGGGAGAGCGAATTCCCGGAGTCACCTAGTGCAG | 25500 fluorescence intensity (a.u.)
GCAGTGGCTAAGCTTAAGCTCAGGTATGATGACTCGTTGGCGGAGTCACCTAGTGCAG | 3610 fluorescence intensity (a.u.)
GTTATAAGACGTTTTGATTTTAGTCAAAGTCAAACTATTCCGGAGTCACCTAGTGCAG | 32600 fluorescence intensity (a.u.)
ACGGCGACAGCGTGGAGCTCCACGACGGCAGCGACGTCGGCGGAGTCACCTAGTGCAG | 3590 fluorescence intensity (a.u.)
CCTTTTCAATGTTCTTGTCATCACTGCTCGTGTCACCCGTCGGAGTCACCTAGTGCAG | 5650 fluorescence intensity (a.u.)
GCCCTGTTCCCTGCAGAGAATCATTATATACTCCCTCCAACGGAGTCACCTAGTGCAG | 48100 fluorescence intensity (a.u.)
GATTGCAGCCGCCGCCTGCGTCGGTCCAGTCACCATTGGCCGGAGTCACCTAGTGCAG | 6870 fluorescence intensity (a.u.)
